PubChem BioAssay (NCATS)
Records with an inconclusive call do not appear. Where a call stands in place of a potency, no number is given. The source made the active and inactive calls. Calls follow the shape of the dose curve; as a rule, active = well fitted curve in the direction sought with a large enough effect; inconclusive = small, poorly fitted or top-dose-only effect, or another doubt; inactive = no such curve, though single readings can be large; an effect the other way counts as inactive or inconclusive.

What was measured:
[1] = biological target: Chromobox protein homolog 1 (Homo sapiens) (UniProt P83916); assay: qHTS Validation Assay for Inhibitors of HP1-beta Chromodomain Interactions with Methylated Histone Tails (AID 488953); conditions: HP1-beta chromodomain / methylated histone peptide binding assay; series mostly up to 114 µM; also: nearly all actives have a fitted effect of over 50% in size; also: potency is read from the fitted curve at half-maximal effect
Sequence of Chromobox protein homolog 1 (Homo sapiens) (P83916 whole entry, looked up): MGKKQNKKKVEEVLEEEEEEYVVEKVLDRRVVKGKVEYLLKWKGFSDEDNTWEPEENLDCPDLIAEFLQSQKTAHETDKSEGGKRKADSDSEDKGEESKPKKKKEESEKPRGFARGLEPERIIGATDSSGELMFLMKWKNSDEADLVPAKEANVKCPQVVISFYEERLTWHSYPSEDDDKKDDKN
Summary of the method: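 50 nM HP1-beta + 50 nM biotin-H3(1-18)K9me3, PBS pH 7.4, 0.01% Tween-20, 30 min RT; compound added, 30 min RT; AlphaScreen beads 10 ug/mL final, 30 min dark; luminescence read.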

[2] = biological target: Methanococcus maripaludis chaperonin (MmCpn) (UniProt Q6LX38); assay: High-Throughput Screening for Modulators of Cytosolic Chaperonin Activity: MmCpn Primary Screen (AID 488978); conditions: Purified MmCpn ATPase activity, ADP HTRF detection, 10 min; series mostly up to 76.9 µM
Sequence of Methanococcus maripaludis chaperonin (MmCpn) (Q6LX38 1-543): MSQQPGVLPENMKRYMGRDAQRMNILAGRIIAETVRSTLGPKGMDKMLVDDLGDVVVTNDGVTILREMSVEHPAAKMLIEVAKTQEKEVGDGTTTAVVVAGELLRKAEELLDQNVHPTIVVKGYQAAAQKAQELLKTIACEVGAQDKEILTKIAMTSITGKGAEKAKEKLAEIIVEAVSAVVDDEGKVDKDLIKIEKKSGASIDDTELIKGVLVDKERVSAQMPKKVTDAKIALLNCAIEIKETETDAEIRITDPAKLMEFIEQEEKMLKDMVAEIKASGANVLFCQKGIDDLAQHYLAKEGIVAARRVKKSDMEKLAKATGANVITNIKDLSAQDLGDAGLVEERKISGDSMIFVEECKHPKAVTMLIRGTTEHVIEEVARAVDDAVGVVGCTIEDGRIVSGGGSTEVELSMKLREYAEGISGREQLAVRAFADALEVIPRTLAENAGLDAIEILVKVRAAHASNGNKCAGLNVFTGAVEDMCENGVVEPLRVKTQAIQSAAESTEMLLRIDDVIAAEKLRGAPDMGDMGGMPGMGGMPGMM
Summary of the method: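 HTRF readout (320 nm excitation, 590/665 nm emission) of ADP generated by 50 nM MmCpn hydrolysing 30 uM ATP during 10 min at 37C; compound preincubated 5 min RT.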

[3] = biological target: Transient receptor potential cation channel subfamily V member 1 (Homo sapiens) (UniProt Q8NER1); assay: HTS Assay for Compounds that Act as Enhancers of the Vanilloid Receptor 1 (AID 488979); conditions: TRPV1-expressing cells, enhancer of channel activity; series mostly up to 41.7 µM
Sequence of Transient receptor potential cation channel subfamily V member 1 (Homo sapiens) (Q8NER1 whole entry, looked up): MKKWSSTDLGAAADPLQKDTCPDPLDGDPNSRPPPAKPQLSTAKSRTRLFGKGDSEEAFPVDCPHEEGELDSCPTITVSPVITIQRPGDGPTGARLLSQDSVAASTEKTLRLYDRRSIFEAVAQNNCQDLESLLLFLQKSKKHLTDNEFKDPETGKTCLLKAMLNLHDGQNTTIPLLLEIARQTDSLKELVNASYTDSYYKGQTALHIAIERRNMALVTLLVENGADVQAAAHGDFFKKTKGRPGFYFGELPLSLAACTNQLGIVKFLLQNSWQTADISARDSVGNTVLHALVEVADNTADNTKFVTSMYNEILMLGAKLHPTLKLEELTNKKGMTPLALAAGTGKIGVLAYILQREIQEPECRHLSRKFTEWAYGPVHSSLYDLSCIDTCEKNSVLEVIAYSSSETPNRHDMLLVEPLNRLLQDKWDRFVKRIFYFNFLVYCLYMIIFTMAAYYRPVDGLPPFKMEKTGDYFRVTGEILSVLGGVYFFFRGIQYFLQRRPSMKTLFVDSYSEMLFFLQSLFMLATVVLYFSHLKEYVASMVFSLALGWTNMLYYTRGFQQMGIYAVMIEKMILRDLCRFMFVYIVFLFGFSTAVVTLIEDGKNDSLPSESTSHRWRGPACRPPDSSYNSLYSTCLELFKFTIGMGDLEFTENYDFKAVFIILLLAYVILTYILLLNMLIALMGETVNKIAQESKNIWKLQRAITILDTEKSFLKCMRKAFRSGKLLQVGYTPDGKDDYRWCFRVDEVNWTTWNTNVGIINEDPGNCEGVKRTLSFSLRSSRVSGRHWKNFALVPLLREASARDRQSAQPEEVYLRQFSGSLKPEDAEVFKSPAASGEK
Summary of the method: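 Calcium influx kinetics via Fluo-8 (480/520 nm) in TRPV1-expressing cells, 2000/well cultured overnight at 35.5C. Compound-alone read 3 min (agonist phase), followed by EC20 capsaicin challenge for 2 min (enhancer phase).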

[4] = biological target: Thyrotropin receptor (Homo sapiens) (UniProt P16473); assay: qHTS Assay for Antagonists of the Thyroid Stimulating Hormone Receptor (AID 488980); conditions: TSHR-expressing cells, cAMP antagonist read-out; series mostly up to 57.5 µM
Sequence of Thyrotropin receptor (Homo sapiens) (P16473 whole entry, looked up): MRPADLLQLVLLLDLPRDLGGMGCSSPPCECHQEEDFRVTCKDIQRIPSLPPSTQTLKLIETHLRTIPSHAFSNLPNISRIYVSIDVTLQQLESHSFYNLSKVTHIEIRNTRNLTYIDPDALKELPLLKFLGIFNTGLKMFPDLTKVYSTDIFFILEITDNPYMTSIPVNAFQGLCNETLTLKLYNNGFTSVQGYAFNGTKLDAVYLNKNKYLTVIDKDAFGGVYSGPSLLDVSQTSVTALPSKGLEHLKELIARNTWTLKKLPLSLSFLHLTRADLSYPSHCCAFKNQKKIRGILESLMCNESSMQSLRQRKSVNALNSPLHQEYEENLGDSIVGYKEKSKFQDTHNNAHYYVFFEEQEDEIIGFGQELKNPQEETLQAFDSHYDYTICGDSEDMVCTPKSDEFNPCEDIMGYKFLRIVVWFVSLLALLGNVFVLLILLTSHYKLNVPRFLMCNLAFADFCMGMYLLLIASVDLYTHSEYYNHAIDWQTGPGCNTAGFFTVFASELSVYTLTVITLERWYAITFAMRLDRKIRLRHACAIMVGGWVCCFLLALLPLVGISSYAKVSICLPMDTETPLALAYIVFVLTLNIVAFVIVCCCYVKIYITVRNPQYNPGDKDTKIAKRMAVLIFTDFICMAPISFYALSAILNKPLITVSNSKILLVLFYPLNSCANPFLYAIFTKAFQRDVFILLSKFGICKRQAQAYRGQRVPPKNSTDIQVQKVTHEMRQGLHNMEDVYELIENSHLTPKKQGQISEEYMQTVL
Summary of the method: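 Inhibition of TSH-stimulated cAMP accumulation was quantified by homogeneous time-resolved FRET in TSHR-transfected HEK293 cells. Agonist: TSH, 4 nM final (EC80).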

[5] = biological target: D(1A) dopamine receptor (Homo sapiens) (UniProt P21728); assay: HTS Assay for Allosteric Agonists of the Human D1 Dopamine Receptor: Primary Screen for Agonists (AID 488981); conditions: Inducible HEK293 T-REx D1 cells, calcium-flux fluorescence, 180 s kinetic; series mostly up to 41.8 µM
Sequence of D(1A) dopamine receptor (Homo sapiens) (P21728 whole entry, looked up): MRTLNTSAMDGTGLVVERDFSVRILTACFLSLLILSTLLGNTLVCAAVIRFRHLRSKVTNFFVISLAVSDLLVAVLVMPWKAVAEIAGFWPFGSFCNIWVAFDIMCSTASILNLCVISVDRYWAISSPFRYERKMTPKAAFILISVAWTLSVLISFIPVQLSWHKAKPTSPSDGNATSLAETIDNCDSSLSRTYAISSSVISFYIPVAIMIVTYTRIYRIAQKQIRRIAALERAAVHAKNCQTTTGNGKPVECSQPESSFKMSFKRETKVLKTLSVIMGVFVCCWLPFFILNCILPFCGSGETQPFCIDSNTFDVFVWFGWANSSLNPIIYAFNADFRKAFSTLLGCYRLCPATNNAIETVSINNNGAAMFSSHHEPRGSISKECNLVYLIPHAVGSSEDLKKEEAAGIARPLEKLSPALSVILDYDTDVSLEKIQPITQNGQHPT
Summary of the method: (§1)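 Calcium flux in an inducible, force-coupled HEK293 Trex D1 line (overnight at 30 C): agonist mode is the 180 s kinetic read after compound; potentiator mode is the following 180 s read after dopamine at EC20.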

[6] = biological target: D(1A) dopamine receptor (Homo sapiens) (UniProt P21728); assay: HTS Assay for Allosteric Agonists of the Human D1 Dopamine Receptor: Primary Screen for Potentiators (AID 488982); conditions: HEK293 T-REx D1 inducible cells, calcium flux, kinetic fluorescence; series mostly up to 8.37 µM; also: potency is read from the fitted curve at half-maximal effect
Summary of the method: as §1

[7] = Validation screen for small molecules that induce genotoxicity in human embryonic kidney (HEK293T) cells expressing luciferase-tagged ELG1 (AID 493106); conditions: luminescence; series mostly up to 46.1 µM
Summary of the method: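 Luminescence from an ELG1-luciferase fusion serves as the read-out, rising when genetic stress elevates ELG1 protein. HEK293T reporter cells (2,000 per well) received 23 nL compound, incubated 16 hr at 37 °C, then ONE-Glo for 30 min at room temperature.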

[8] = biological target: ATPase family AAA domain-containing protein 5 (Homo sapiens) (UniProt Q96QE3); assay: Validation screen for small molecules that inhibit ELG1-dependent DNA repair in human embryonic kidney (HEK293T) cells expressing luciferase-tagged ELG1 (AID 493107); conditions: HEK293T ELG1-luciferase level, luminescence, 5-fluorouridine co-treatment, 16 h; series mostly up to 46.1 µM; also: nearly all actives have a fitted effect of over 70% in size; also: potency is read from the fitted curve at half-maximal effect
Summary of the method: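 Luminescence from ONE-Glo, developed 30 min at room temperature, served as read-out of ELG1-luciferase levels. Beforehand, reporter HEK293T cells received 5-fluorouridine plus test compound for 16 hr at 37 °C.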

[9] = biological target: D(1A) dopamine receptor (Homo sapiens) (UniProt P21728); assay: HTS Assay for Allosteric Agonists of the Human D1 Dopamine Receptor: Primary Screen for Antagonists (AID 488983); conditions: D1 receptor cell assay, antagonist mode, qHTS titration; series mostly up to 41.8 µM;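 also: calcium flux response to an EC80 dopamine challenge measured with no-wash dye; nearly all actives have a fitted effect of over 65% in size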; also: potency is read from the fitted curve at half-maximal effect
Summary of the method: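 Cells are induced with tetracycline and incubated overnight at 30 C, then loaded with calcium dye for 30 to 90 minutes at room temperature. Compound addition is followed by a 180 s read, then an EC80 dopamine addition and another 180 s read.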

[10] = biological target: ATP-dependent 6-phosphofructokinase (Trypanosoma brucei brucei) (UniProt O15648); assay: qHTS Assay to Find Inhibitors of T. brucei phosphofructokinase: hit validation (AID 492961);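 also: luminescence reports ADP formed as PFK phosphorylates fructose-6-phosphate with ATP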; conditions: T. brucei PFK, ADP-Glo luminescence; series mostly up to 51.4 µM
Sequence of ATP-dependent 6-phosphofructokinase (Trypanosoma brucei brucei) (O15648 whole entry, looked up): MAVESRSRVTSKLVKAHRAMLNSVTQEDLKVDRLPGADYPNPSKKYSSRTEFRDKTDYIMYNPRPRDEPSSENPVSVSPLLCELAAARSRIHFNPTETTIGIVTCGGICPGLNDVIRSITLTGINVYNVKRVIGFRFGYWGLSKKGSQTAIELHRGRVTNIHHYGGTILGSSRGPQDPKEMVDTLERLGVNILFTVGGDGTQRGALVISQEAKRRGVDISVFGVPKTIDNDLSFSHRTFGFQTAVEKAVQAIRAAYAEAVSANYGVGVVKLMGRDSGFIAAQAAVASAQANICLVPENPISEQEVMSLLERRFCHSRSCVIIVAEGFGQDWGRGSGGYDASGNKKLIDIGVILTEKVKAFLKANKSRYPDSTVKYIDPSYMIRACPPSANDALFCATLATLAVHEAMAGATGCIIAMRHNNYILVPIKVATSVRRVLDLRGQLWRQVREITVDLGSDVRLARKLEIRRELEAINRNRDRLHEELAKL
Summary of the method: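 ADP-Glo luminescence read-out of ADP formed by 1.25 nM PFK from 0.1 mM ATP and 0.5 mM F6P (TEA pH 8.0, 45 min, RT). Compounds titrated; activity normalized to no-enzyme and full-enzyme controls.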

Row | SMILES | Potency [1] | outcome [2] | outcome [3] | outcome [4] | Potency [5] | Potency [6] | Potency [7] | Potency [8] | Potency [9] | outcome [10]
1 | O=c1[nH]c2ccccc2n1C1CCN(CCCC(c2ccc(F)cc2)c2ccc(F)cc2)CC1 | 35.5 µM (active) | inactive | inactive | inactive | inactive | inactive | inactive | 11.6 µM (active) |  | 
2 | CC(=O)[C@H]1CC[C@H]2[C@@H]3CC[C@H]4C[C@H](O)CC[C@]4(C)[C@H]3C(=O)C[C@]12C | inactive | inactive | inactive |  | inactive | inactive | inactive | inactive | inactive | inactive
3 | CNCC(O)c1ccc(O)cc1 (stereo not drawn) | inactive | inactive | inactive | inactive | inactive | inactive | inactive | inactive | inactive | 
4 | Cc1ccc(S(=O)(=O)N[C@@H](CCCCN)C(=O)CCl)cc1 | inactive | inactive | inactive | inactive | inactive | inactive | inactive |  | inactive | 
5 | COC[C@H]1OC(=O)c2coc3c2[C@@]1(C)C1=C(C3=O)C2CCC(=O)[C@@]2(C)C[C@H]1OC(C)=O (stereo partly drawn) | inactive | inactive | inactive | inactive | inactive | inactive | inactive | inactive | inactive | 
6 | Cc1ncc(CNC(=O)N(CCCl)N=O)c(N)n1 | inactive | inactive | inactive | inactive | inactive | inactive | inactive | inactive | inactive | 
7 | CNCCC(Oc1ccc(C(F)(F)F)cc1)c1ccccc1 (stereo not drawn) | inactive |  |  |  |  |  |  |  |  | 
8 | CC(CCc1ccccc1)NC(C)C(O)c1ccc(O)cc1 (stereo not drawn) | inactive | inactive |  | inactive | inactive | inactive | inactive | inactive |  | 
9 | CCC1(C2=NCCN2)Cc2ccccc2O1 (stereo not drawn) | inactive | inactive | inactive | inactive | inactive | 2.31 µM (active) | inactive |  | inactive | 
10 | CCCN1CCC[C@@H]2Cc3nc(N)ncc3C[C@H]21 | inactive | inactive | inactive | inactive | inactive | inactive | inactive | inactive | inactive | 
11 | CC(O)(CS(=O)(=O)c1ccc(F)cc1)C(=O)Nc1ccc(C#N)c(C(F)(F)F)c1 (stereo not drawn) | inactive | inactive |  |  | inactive | inactive | inactive | inactive | inactive | 
12 | Cc1cccc(C)c1NC(=O)CN1CCCC1=O | inactive | inactive |  |  | inactive | inactive | inactive | inactive | inactive | 
13 | CCCN1CCC[C@@H]2Cc3[nH]ncc3C[C@H]21 | inactive | inactive |  |  | inactive | inactive | inactive | inactive | inactive | 
14 | NN=C(N)N | inactive | inactive | inactive |  | inactive | inactive | inactive | inactive | inactive | inactive
15 | COc1ccccc1N1CCNCC1 | inactive | inactive | inactive | inactive | inactive | inactive | inactive | inactive |  | inactive
16 | c1ccc2c(c1)OCC(C1=NCCN1)O2 (stereo not drawn) | inactive | inactive | inactive | inactive | inactive | inactive | inactive | 14.6 µM (active) | inactive | 
17 | NCC(CC(=O)O)c1ccc(Cl)cc1 (stereo not drawn) | inactive | inactive | inactive | inactive | inactive |  | inactive |  | inactive | 
18 | COc1ccc(C(CN(C)C)C2(O)CCCCC2)cc1 (stereo not drawn) | inactive | inactive |  |  | inactive | inactive | inactive | inactive | inactive | inactive
19 | C=C(C)[C@H]1Cc2c(ccc3c2O[C@@H]2COc4cc(OC)c(OC)cc4[C@@H]2C3=O)O1 | 35.5 µM (active) | inactive | inactive | inactive | inactive | inactive | inactive |  | inactive | 
20 | CN1C[C@H](CNC(=O)OCc2ccccc2)C[C@@H]2c3cccc4c3c(cn4C)C[C@H]21 | 44.7 µM (active) | inactive |  | inactive | inactive | inactive | inactive |  | 0.447 µM (active) | 
21 | NCC1(CC(=O)O)CCCCC1 | inactive | inactive | inactive | inactive | inactive | inactive | inactive | inactive | inactive | 
22 | Cc1cccc(C)c1NC1=NCCCS1 | inactive | inactive | inactive | inactive | inactive | inactive | inactive | inactive | inactive | 
23 | C[C@@H]1O[C@@H](O[C@H]2C[C@@H](O)[C@]3(CO)[C@H]4[C@H](O)C[C@]5(C)[C@@H](C6=CC(=O)OC6)CC[C@]5(O)[C@@H]4CC[C@]3(O)C2)[C@H](O)[C@H](O)[C@H]1O | inactive | inactive |  |  | inactive | inactive | inactive | 0.092 µM (active) | inactive | 
24 | CC(=O)[C@H]1CC[C@H]2[C@@H]3CC[C@H]4C[C@](C)(O)CC[C@]4(C)[C@H]3CC[C@]12C | inactive | inactive |  |  | inactive | inactive | inactive | inactive | inactive | inactive
